Reference: PubChem BioAssay (NCI)
This is part of a sample that, as a whole, favours compounds with a hit. Of some 83,000 tested, about 20% had one in any assay.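 For each line, cells grew in 96-well plates with the test compound present at a single concentration for 48 hours.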 Active and inactive are the calls of the source. The calls were made as follows: active = growth percent below 10; inactive = the rest.

Columns and labels:
Experiment in all cases: NCI-60 one-dose screen, 48 h (100 = growth as untreated, 0 = no growth, -100 = all killed)
Settings in all cases: 10 µM unless noted
SK-MEL-2 melanoma = test system: SK-MEL-2 melanoma
EKVX NSCLC = test system: EKVX NSCLC
SN12C renal = test system: SN12C renal
UO-31 renal = test system: UO-31 renal
TK-10 renal = test system: TK-10 renal
ACHN renal = test system: ACHN renal
CAKI-1 renal = test system: CAKI-1 renal
A498 renal = test system: A498 renal
CCRF-CEM leukemia = test system: CCRF-CEM leukemia
MOLT-4 leukemia = test system: MOLT-4 leukemia
SR leukemia = test system: SR leukemia
RPMI-8226 leukemia = test system: RPMI-8226 leukemia
OVCAR-8 ovarian = test system: OVCAR-8 ovarian
OVCAR-5 ovarian = test system: OVCAR-5 ovarian
OVCAR-4 ovarian = test system: OVCAR-4 ovarian
SK-OV-3 ovarian = test system: SK-OV-3 ovarian
IGROV1 ovarian = test system: IGROV1 ovarian
OVCAR-3 ovarian = test system: OVCAR-3 ovarian
HS 578T breast = test system: HS 578T breast
NCI/ADR-RES ovarian = test system: NCI/ADR-RES ovarian

Measured: growth

O=c1cc(-c2ccccc2)[nH]c2ncc(-c3ccc(F)cc3)n12
inactive: SK-MEL-2 melanoma 74.2% | EKVX NSCLC 87.8% | SN12C renal 88.5% | UO-31 renal 69.2% | TK-10 renal 105% | ACHN renal 88.3% | CAKI-1 renal 48.1% | A498 renal 59% | CCRF-CEM leukemia 56.3% | MOLT-4 leukemia 39.9% | SR leukemia 16.1% | RPMI-8226 leukemia 74.5% | OVCAR-8 ovarian 89.4% | OVCAR-5 ovarian 94.5% | OVCAR-4 ovarian 93.9% | SK-OV-3 ovarian 82.1% | IGROV1 ovarian 67% | OVCAR-3 ovarian 54% | HS 578T breast 68% | NCI/ADR-RES ovarian 45.3%

Cc1ccc(/C=C/C(=O)c2cccc(OCCCOc3cccc(C(=O)/C=C/c4ccc(C)cc4)c3)c2)cc1
inactive: SK-MEL-2 melanoma 105% | EKVX NSCLC 80% | SN12C renal 79.6% | UO-31 renal 64% | TK-10 renal 120% | ACHN renal 78.6% | CAKI-1 renal 68.1% | A498 renal 86.4% | CCRF-CEM leukemia 73.6% | MOLT-4 leukemia 85.1% | SR leukemia 25.9% | OVCAR-8 ovarian 87.5% | OVCAR-5 ovarian 124% | OVCAR-4 ovarian 65.3% | SK-OV-3 ovarian 99.2% | IGROV1 ovarian 77.2% | OVCAR-3 ovarian 82.4% | HS 578T breast 86.1% | NCI/ADR-RES ovarian 91.4%
active: RPMI-8226 leukemia -0.643%

CN1CCN(CCOc2ccc(-c3cnc4c(-c5cccc(F)c5F)cnn4c3)cc2)CC1
active: TK-10 renal -64.2% | ACHN renal -22.7% | CAKI-1 renal -8.23% | CCRF-CEM leukemia -13.3% | SR leukemia -1.72% | RPMI-8226 leukemia -30.5% | OVCAR-8 ovarian 4.29% | OVCAR-4 ovarian -49.8% | OVCAR-3 ovarian -52.6% | NCI/ADR-RES ovarian 8.9%
inactive: SK-MEL-2 melanoma 99.9% | EKVX NSCLC 78.6% | SN12C renal 90.3% | UO-31 renal 80.8% | A498 renal 95.4% | MOLT-4 leukemia 80.5% | OVCAR-5 ovarian 116% | SK-OV-3 ovarian 108% | IGROV1 ovarian 81.7% | HS 578T breast 103%

O=C(Cc1ccc(NC(=O)c2cccc(Cl)c2)cc1)NCc1ccccc1
inactive: SK-MEL-2 melanoma 46.8% | EKVX NSCLC 72.8% | SN12C renal 58.1% | UO-31 renal 59.9% | TK-10 renal 64.3% | ACHN renal 65% | CAKI-1 renal 52% | A498 renal 42.2% | CCRF-CEM leukemia 22.7% | MOLT-4 leukemia 39.7% | SR leukemia 11.3% | RPMI-8226 leukemia 65.8% | OVCAR-8 ovarian 67.1% | OVCAR-5 ovarian 73.2% | OVCAR-4 ovarian 82.8% | SK-OV-3 ovarian 57.6% | IGROV1 ovarian 49.4% | OVCAR-3 ovarian 16.7% | HS 578T breast 32.9% | NCI/ADR-RES ovarian 50.5%

O=C(Nc1cnc(Nc2ccc(N3CCOCC3)nc2)nc1Oc1ccc(C(F)(F)F)cc1)c1ccncc1
inactive: SK-MEL-2 melanoma 94.8% | EKVX NSCLC 100% | SN12C renal 85% | UO-31 renal 98.4% | TK-10 renal 107% | ACHN renal 98.9% | CAKI-1 renal 90.4% | A498 renal 95.8% | CCRF-CEM leukemia 90.8% | MOLT-4 leukemia 101% | SR leukemia 19.3% | RPMI-8226 leukemia 100% | OVCAR-8 ovarian 86.6% | OVCAR-5 ovarian 92.9% | OVCAR-4 ovarian 80.3% | SK-OV-3 ovarian 101% | IGROV1 ovarian 94% | OVCAR-3 ovarian 85% | HS 578T breast 81.6% | NCI/ADR-RES ovarian 86%

CC1=C(C(=O)Nc2nc(-c3ccc(Cl)cc3)cs2)[C@H](c2ccc(O)cc2)NC(=O)N1
inactive: SK-MEL-2 melanoma 106% | EKVX NSCLC 94.1% | SN12C renal 107% | UO-31 renal 78.3% | TK-10 renal 103% | ACHN renal 105% | CAKI-1 renal 91% | A498 renal 99.4% | CCRF-CEM leukemia 116% | MOLT-4 leukemia 94.2% | SR leukemia 113% | RPMI-8226 leukemia 109% | OVCAR-8 ovarian 105% | OVCAR-5 ovarian 106% | OVCAR-4 ovarian 98.6% | SK-OV-3 ovarian 111% | IGROV1 ovarian 97.8% | OVCAR-3 ovarian 95.8% | HS 578T breast 106% | NCI/ADR-RES ovarian 101%

COc1ccc(N2CCC(=S)NC2=S)cc1
inactive: SK-MEL-2 melanoma 115% | EKVX NSCLC 104% | SN12C renal 98% | UO-31 renal 84.3% | TK-10 renal 96% | ACHN renal 104% | CAKI-1 renal 85% | A498 renal 108% | CCRF-CEM leukemia 102% | MOLT-4 leukemia 98.9% | SR leukemia 112% | RPMI-8226 leukemia 103% | OVCAR-8 ovarian 99.1% | OVCAR-5 ovarian 104% | OVCAR-4 ovarian 90.1% | SK-OV-3 ovarian 116% | IGROV1 ovarian 105% | OVCAR-3 ovarian 103% | HS 578T breast 105% | NCI/ADR-RES ovarian 103%

CC1=C2[C@@H](CC1)[C@]1(C)O[C@@](c3ccccc3)(C[C@H]1OC(=O)CO)[C@H]2OC(=O)/C=C/c1ccccc1
active: UO-31 renal -8.71% | ACHN renal 2.46% | A498 renal -78.1% | OVCAR-4 ovarian 5.56% | HS 578T breast -10.2% | NCI/ADR-RES ovarian 2.86%
inactive: SK-MEL-2 melanoma 91.9% | EKVX NSCLC 83.4% | SN12C renal 41.4% | TK-10 renal 111% | CAKI-1 renal 72.2% | CCRF-CEM leukemia 77.5% | MOLT-4 leukemia 70.8% | SR leukemia 68.8% | RPMI-8226 leukemia 77.7% | OVCAR-8 ovarian 10.3% | OVCAR-5 ovarian 108% | SK-OV-3 ovarian 119% | IGROV1 ovarian 108% | OVCAR-3 ovarian 97.6%

Cc1ccc(C(=O)c2ccc(CC(=O)NN3C(=O)c4ccccc4C3=O)n2C)cc1
inactive: SK-MEL-2 melanoma 102% | EKVX NSCLC 100% | SN12C renal 92.8% | UO-31 renal 75.7% | TK-10 renal 111% | ACHN renal 96.3% | CAKI-1 renal 87.4% | A498 renal 104% | CCRF-CEM leukemia 110% | MOLT-4 leukemia 100% | SR leukemia 110% | RPMI-8226 leukemia 100% | OVCAR-8 ovarian 98.9% | OVCAR-5 ovarian 93.7% | OVCAR-4 ovarian 101% | SK-OV-3 ovarian 109% | IGROV1 ovarian 98.6% | OVCAR-3 ovarian 107% | HS 578T breast 104% | NCI/ADR-RES ovarian 99.1%

Cc1ccc(S(=O)(=O)N2CCC(=O)c3ccccc32)cc1
inactive: SK-MEL-2 melanoma 56.9% | EKVX NSCLC 102% | SN12C renal 81.2% | UO-31 renal 71.1% | TK-10 renal 89.1% | ACHN renal 90.7% | CAKI-1 renal 91.9% | A498 renal 83.2% | CCRF-CEM leukemia 66.3% | MOLT-4 leukemia 64.1% | SR leukemia 39.1% | RPMI-8226 leukemia 106% | OVCAR-8 ovarian 103% | OVCAR-5 ovarian 91% | OVCAR-4 ovarian 99.3% | SK-OV-3 ovarian 62.2% | IGROV1 ovarian 85.2% | OVCAR-3 ovarian 63.4% | HS 578T breast 71.7% | NCI/ADR-RES ovarian 72.6%

CN1CCN(C(=S)SCCCCOc2cc(=O)oc3ccccc23)CC1
inactive: SK-MEL-2 melanoma 73.9% | EKVX NSCLC 88.1% | SN12C renal 88.5% | UO-31 renal 72.3% | TK-10 renal 93.3% | ACHN renal 92.9% | CAKI-1 renal 93.7% | A498 renal 74.7% | CCRF-CEM leukemia 72.5% | MOLT-4 leukemia 73.2% | SR leukemia 67.4% | RPMI-8226 leukemia 64.8% | OVCAR-8 ovarian 78.4% | OVCAR-5 ovarian 101% | OVCAR-4 ovarian 72.4% | SK-OV-3 ovarian 99.5% | IGROV1 ovarian 102% | OVCAR-3 ovarian 95.8% | HS 578T breast 96.2% | NCI/ADR-RES ovarian 76.2%

COc1ccc(/C=C/C(=O)c2cc(OC)c(OC)c(OC)c2)cc1OCC(=O)Nc1nc2ccc(OC(F)(F)F)cc2s1
active: UO-31 renal 3.8% | TK-10 renal -6.47% | ACHN renal -1.17% | CAKI-1 renal 9.57% | MOLT-4 leukemia 0.429% | RPMI-8226 leukemia 6.47% | OVCAR-8 ovarian 3.67% | OVCAR-4 ovarian -7.18% | SK-OV-3 ovarian -11.8% | IGROV1 ovarian -1.97% | OVCAR-3 ovarian -77.3% | HS 578T breast -20.8% | NCI/ADR-RES ovarian -13.5%
inactive: SK-MEL-2 melanoma 45.7% | EKVX NSCLC 62.1% | SN12C renal 19.1% | A498 renal 68.1% | CCRF-CEM leukemia 20.4% | SR leukemia 11.6% | OVCAR-5 ovarian 96.3%

COc1cc(C(=O)n2nc(N3CCOCC3)c3cc(-n4cccc4)ccc32)cc(OC)c1OC
inactive: SK-MEL-2 melanoma 92.1% | EKVX NSCLC 60.6% | SN12C renal 69% | UO-31 renal 32.9% | TK-10 renal 88.4% | ACHN renal 49.8% | CAKI-1 renal 60.6% | CCRF-CEM leukemia 36.4% | MOLT-4 leukemia 33.1% | RPMI-8226 leukemia 42.6% | OVCAR-8 ovarian 64% | OVCAR-5 ovarian 98.3% | OVCAR-4 ovarian 68.5% | SK-OV-3 ovarian 72.5% | IGROV1 ovarian 68% | OVCAR-3 ovarian 87.3% | HS 578T breast 68.5% | NCI/ADR-RES ovarian 68.5%
active: A498 renal 0.812% | SR leukemia 6.85%

O=C(Nc1ncc(Cc2cc(C(F)(F)F)ccc2Cl)s1)c1cccs1
inactive: SK-MEL-2 melanoma 45% | EKVX NSCLC 57.3% | SN12C renal 70.9% | UO-31 renal 58.9% | TK-10 renal 71.7% | ACHN renal 67.2% | CAKI-1 renal 41.7% | A498 renal 62.2% | CCRF-CEM leukemia 45.4% | MOLT-4 leukemia 29.4% | SR leukemia 16.1% | RPMI-8226 leukemia 55.7% | OVCAR-8 ovarian 68.6% | OVCAR-5 ovarian 83.9% | OVCAR-4 ovarian 63.4% | SK-OV-3 ovarian 69.2% | IGROV1 ovarian 52.7% | OVCAR-3 ovarian 50.5% | HS 578T breast 71% | NCI/ADR-RES ovarian 29.7%
